# Inconclusive results are not listed. A call without a number means that no potency is given here. Where a structure was tested more than once in an assay, its records may differ in their call. Calls of active or inactive are those of the source. Calls come from the whole dose curve; as a rule, active = well fitted cell-killing curve with a large enough effect in the repeat runs; inconclusive = weak or mixed curves, or effect the other way; inactive = flat fitted curve, though single readings scatter.
# Experiment: qHTS RealTime-Glo MT Cell Viability Assay in HepG2 cells - 0 hour (AID 1224889); note: nearly all actives have a fitted effect of over 50% in size
# Settings: RealTime-Glo luminescence; series mostly up to 76.8 µM; activity change, negative = cytotoxicity: at the top concentration
# Excerpt: U.S. Tox21 Program National Center for Advancing Translational Sciences [NCATS] NIH Chemical Genomics Center [NCGC] U.S. Environmental Protection Agency [EPA] National Institutes of Environmental Health Sciences [NIEHS] National Toxicology Program [NTP] U.S. Food and Drug Administration [FDA] Tox21 Assay Overview: Measure of cell viability is critical in the cell-base assay. Analysis of cell viability is necessary for the characterization of cell responses to cytotoxic drugs and environmental stress. A RealTime-Glo MT Cell Viability Assay to monitor cell viability in real time of continues cell culture during 40 hours of compound treatment was used to screen Tox21 10K library compounds in HepG2 cells. The RealTime-Glo MT Cell Viability Assay is a nonlytic, homogeneous, bioluminescent method to measure cell viability in real time using a simple, plate-based method. The assay involves adding NanoLuc luciferase and a cell-permeant prosubstrate to cells in culture. Viable cells reduce the proprietary prosubstrate to generate a substrate for NanoLuc luciferase. This substrate diffuses from cells into the surrounding culture medium, where it is rapidly used by the NanoLuc Enzyme to produce a luminescent signal. The signal correlates with the number of viable cells, making the assay well suited for cytotoxicity studies.
# Tox21 Assay Protocol Summary: The mixture of HepG2 cell suspension and reagents were dispensed at 600cells/6 ul/well in 1536-well tissue culture treated black solid bottom plates using a Multidrop dispenser. After the assay plates were incubated at a 37 C/5% CO2 incubator for 5 hours, 23 nL of compounds dissolved in DMSO, positive and negative controls was transferred to the assay plate by a pintool work station. The plates were incubated at 37 C for 40 hours. The luminescence intensity were measured at 0h, 8h, 16h, 24h, 32h and 40h time points using ViewLux plate reader during compound treatment.
# Potency is the fitted concentration of half-maximal effect.
SMILES,Potency,"activity change, negative = cytotoxicity"
CC(C)(Oc1ccc(CCNC(=O)c2ccc(Cl)cc2)cc1)C(=O)O,inactive,–
CC(C)c1cccc(C(C)C)c1,inactive,–
Cc1ccc2ncccc2c1,inactive,–
CC(=O)Oc1ccc(C)cc1,inactive,–
O=S(=O)(O)c1ccc(N=Nc2c(O)ccc3cc(S(=O)(=O)O)ccc23)cc1,–,-28.9% (inactive)
CCCCCCCCCCCCCCCC(=O)OC(C)C,inactive,–
CC(=O)OCc1ccccc1,inactive,–
C[C@]12CC[C@@H]3c4ccc(O)cc4CC[C@H]3[C@@H]1C[C@@H](O)[C@@H]2O,inactive,–
CCOC(=O)n1ccn(C)c1=S,inactive,–
CC(CCO)CC(C)(C)C (stereo not given),inactive,–
O=C1CCCC1,inactive,–
COc1ccc([N+](=O)[O-])cc1N,inactive,–
CC(=O)OCCOC(C)=O,inactive,–
CC1(C)CC(N)CC(C)(CN)C1 (stereo not given),–,6.09% (inactive)
CCCCCCC=O,inactive,–
COc1ccc(N)c(C)c1,inactive,–
CC(=O)OC1CC(C)OC(C)O1 (stereo not given),inactive,–
O=C1C(c2[nH]c3ccccc3c2O)=Nc2ccccc21,inactive,–
CN1C(=O)CC[C@H]1c1cccnc1,inactive,–
CC(C)CC(=O)CC(C)CC(C)C (stereo not given),inactive,–

SMILES,Potency,"activity change, negative = cytotoxicity"
O=C(O)/C=C/C(=O)O,inactive,–
CCCCCCCCCCCCCCCCO,inactive,–
CCNc1ccccc1,inactive,–
COc1ccc(CCC(C)=O)cc1,inactive,–
Nc1nc(N)nc(-c2ccccc2)n1,inactive,–
CC(C)OP(=O)(CP(=O)(OC(C)C)OC(C)C)OC(C)C,inactive,–
NCCCCCCN,inactive,–
O=c1[nH]cnc2[nH]ncc12,inactive,–
CCCCCCCO,inactive,–
CCNC(=S)NCC,inactive,–
OCc1ccccc1,inactive,–
CCNc1cccc(C)c1,inactive,–
C=CC(C)CCCC(C)(C)O (stereo not given),inactive,–
O=C(O)CCCCCCCCC(=O)O,inactive,–
N#Cc1ccccc1,inactive,–
O=[N+]([O-])c1ccc2nc[nH]c2c1,inactive,–
CCCCCCCCCCN,inactive,–
CC(=O)OCc1ccco1,inactive,–
CC(O)CC(C)(C)O (stereo not given),inactive,–
CCCCOC(=O)c1ccc(N)cc1,24.2 µM (active) and inactive,–

# Reference: PubChem BioAssay (Tox21)
